ERK AVP block = inhibitors of vasopressin-stimulated ERK signaling pathway; HEK293-V1b, vasopressin-stimulated pERK AlphaScreen; 72,000 tested, 0.99% active; Potency, µM (series often up to 57.5 µM), without a hit: at the top dose activity, negative = inhibition, actives largely listed as inhibitors; also: % is scaled to controls: 0 for no effect and ±100 for the full control effect; nearly all actives have a fitted effect of over 55% in size
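qHTS, compounds titrated on V1b-expressing HEK293 cells. Preincubation 30 min at 37C, vasopressin 25 nM for 5 min, lysis 10 min, bead incubation 5 hr at room temperature.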
Casp7 inh = allosteric or competitive inhibitors of human caspase-7. P55210. recombinant caspase-7, Ac-DEVD-AFC fluorescence rate. Potency, µM (highest dose often 57.5 µM), for the others: at the top dose activity change, negative = inhibition, actives largely listed as inhibitors. 75,000 tested, 0.02% active; active = well fitted inhibition curve with a large enough effect in the main read-out, with a control signal flat, not every such curve was filed as active; inconclusive = small, poorly fitted or top-dose-only effect, or a change in a side signal; also: % of control where 0% means no effect
HEK293 cAMP cs = raises cAMP in parental HEK293 cells, TSHR agonist counter-screen; parental HEK293 CNG cAMP sensor, membrane potential fluorescence; Potency, µM (titrated, usually from 57.1 µM), without a hit: at the highest dose activation, usual class: activators; 73,000 tested, 2.5% active; AID 938; also: % of control where 0% means no effect; nearly all actives have a fitted effect of over 55% in size
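Parental HEK 293 cells stably expressing a modified CNG channel (no TSHR) report cAMP rise as membrane depolarization. Membrane potential dye with 100 uM RO 20-1724 was loaded for 60 min at room temperature, then compound added for 30 min; fluorescence read at 590 nm.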
Casp1 inh = allosteric or competitive inhibitors of human caspase-1. Caspase-1 enzyme, Ac-WEHD-AFC fluorogenic rate. Potency, µM (highest dose often 57.5 µM), for the others: at the highest dose activity change, negative = inhibition, hits mostly inhibitors. 75,000 tested, 0.03% active;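 also: plate controls were vehicle for no effect and no substrate for full effect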
TSHR ag = agonists of human thyroid stimulating hormone receptor; P16473; HEK293-CNG-TSHR cells (CNG channel as cAMP sensor), membrane potential dye, cAMP; Potency, µM (series often up to 57.1 µM), inactives show at the top dose activation, actives largely listed as activators; 73,000 tested, 0.48% active; active = well fitted activation curve with a large enough effect in the main read-out, with a control signal flat, not every such curve was filed as active; inconclusive = small, poorly fitted or top-dose-only effect, or a change in a side signal; inactive = no such curve, though single readings can be large or run the other way; % of control where 0% means no effect;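 also: the control signal comes from parental cells without the receptor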
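HEK 293 cells stably expressing TSHR and a modified CNG channel, with CNG-only parental cells as counterscreen, were preloaded 60 min at room temperature with membrane potential dye containing 100 uM RO 20-1724. Compound exposure was 30 min, and depolarization was read as fluorescence at 590 nm.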
15-hLO inh = 15-hLO (ALOX15) enzyme inhibition. purified 15hLO-1, xylenol orange hydroperoxide absorbance. Potency, µM (highest dose often 57.1 µM), without a hit: at the highest dose activity change, negative = inhibition, usual class: inhibitors. 74,000 tested, 1.4% active; also: % is scaled to controls: 0 for no effect and ±100 for the full control effect; nearly all actives have a fitted effect of over 55% in size
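Hydroperoxide formed from arachidonic acid (50 uM) by purified human 15hLO-1 (40 nM) oxidizes ferrous iron, and the ferric-xylenol orange complex is read at 573 versus 405 nm. Compounds were preincubated 15 min; reaction ran 6 min at room temperature.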
* hit, by the source's call; ! = not active in a repeat; [ ] = remark or other dose. Hits are enriched below; roughly 4.8% of the tested compounds scored in any of these assays. Unless noted, calls follow the shape of the dose curve; as a rule, active = well fitted curve in the direction sought with a large enough effect; inconclusive = small, poorly fitted or top-dose-only effect, or another doubt; inactive = no such curve, though single readings can be large; an effect the other way counts as inactive or inconclusive. Potency is read from the fitted curve at half-maximal effect.

O=C1C=CC(=O)c2c(O)cccc21 was read as ERK AVP block inconclusive, Casp7 inh inconclusive, Casp1 inh 20µM* and 15-hLO inh 2µM*.
CCC(=O)OC1CCC2C3CCc4cc(O)ccc4C3CC[C@]12C (stereo not given in full) was read as ERK AVP block inconclusive, Casp7 inh -6%, Casp1 inh -8% and 15-hLO inh inconclusive.
Cc1ccc(NC(=[OH+])c2cc3ccccc3cc2O)c(C)c1.Cc1ccc(NC(=[OH+])c2cc3ccccc3cc2O)c(C)c1.[Ni] was read as ERK AVP block 11%[11.5 µM], Casp7 inh -1%[11.5 µM], HEK293 cAMP cs -12%[11.4 µM], Casp1 inh 3%[11.5 µM], TSHR ag -4%[11.4 µM] and 15-hLO inh 4µM*.
For COc1ccc(CN2CCN(C(=O)Cc3ccccc3)CC2)c(OC)c1 the results were ERK AVP block -10%, Casp7 inh 0%, HEK293 cAMP cs 5%[11.4 µM], Casp1 inh 1%, TSHR ag 15%[11.4 µM] and 15-hLO inh -7%[11.4 µM].
Screening O=C(Oc1ccccc1)N1CCC2(CCCN(Cc3ccccc3)C2)CC1 returned ERK AVP block 10%, Casp7 inh -4%, HEK293 cAMP cs inconclusive, Casp1 inh -5%, TSHR ag inconclusive and 15-hLO inh -3%.
For O=C1CN=C(c2cccs2)c2c(sc3c2CCCC3)N1 the results were ERK AVP block 19%, Casp7 inh -1%, HEK293 cAMP cs inconclusive, Casp1 inh -2%, TSHR ag inconclusive and 15-hLO inh 16µM*.
`CC(=O)[C@@H]1CC[C@H]2[C@H]3CC[C@H]4C[C@@H](O)CC[C@]4(C)[C@@H]3CC[C@]12C` gave ERK AVP block -9%, Casp7 inh 0%, HEK293 cAMP cs 8%, Casp1 inh 3%, TSHR ag 12% and 15-hLO inh -8%.
`c1ccc(N2CCCC3(CCNCC3)C2)nc1` gave ERK AVP block -20%, Casp7 inh 0%, HEK293 cAMP cs 16µM*, Casp1 inh -2%, TSHR ag inconclusive and 15-hLO inh 4%.
O=c1[nH]c(=O)n(C2CCCCCC2)c(O)c1C=NC1CCN(Cc2ccccc2)CC1 was read as ERK AVP block -13%, Casp7 inh -1%, HEK293 cAMP cs 22%, Casp1 inh 0%, TSHR ag 19% and 15-hLO inh -16%.
For CCC(=O)Nc1ccc(Cl)c(Cl)c1 the results were ERK AVP block -4%, Casp7 inh 0%, Casp1 inh 1% and 15-hLO inh -3%.
Screening O=P(c1ccccc1)(c1ccccc1)N1CC2(CC2)CC(O)(c2ccccc2)C1 (stereo not given) returned ERK AVP block 13%, Casp7 inh -2%, HEK293 cAMP cs 0.79µM*, Casp1 inh 5% and TSHR ag inconclusive.
For c1cc(OCC2CO2)cc(OCC2CO2)c1 (stereo not given) the results were ERK AVP block -15%, Casp7 inh 1%, HEK293 cAMP cs -7%, Casp1 inh 3%, TSHR ag inconclusive and 15-hLO inh -4%.
`Cc1c(OCC(F)(F)F)ccnc1CS(=O)c1nc2ccccc2[nH]1` (stereo not given) gave ERK AVP block -17%, Casp7 inh -3%, HEK293 cAMP cs inconclusive, Casp1 inh 2%, TSHR ag inconclusive and 15-hLO inh 25µM*!.
c1ccc(N2CCCC3(CCNCC3)C2)cc1 was read as ERK AVP block -8%, Casp7 inh -1%, HEK293 cAMP cs inconclusive, Casp1 inh -2%, TSHR ag inconclusive and 15-hLO inh -1%.
COc1cccc(N2CCN(Cc3cccc(Cl)c3)CC2)c1 was read as ERK AVP block 15%, Casp7 inh -4%, HEK293 cAMP cs 13%, Casp1 inh -3%, TSHR ag 25µM* and 15-hLO inh -7%.
Screening O=C1C[C@@H]2OCC=C3CN4CC[C@]56c7ccccc7N1[C@H]5[C@@H]2[C@H]3C[C@@H]46 returned HEK293 cAMP cs 6% and TSHR ag 7%.
Screening O=C1N[C@@]2(CN3CCC2CC3)C(=O)N1CN(Cc1ccccc1)c1ccccc1 returned ERK AVP block 0%[11.5 µM], Casp7 inh -2%[11.5 µM], HEK293 cAMP cs -13%[11.4 µM], Casp1 inh -2%[11.5 µM], TSHR ag -6%[11.4 µM] and 15-hLO inh 7%[11.4 µM].
`C[C@]12CC[C@H](O)C[C@@H]1CC[C@H]1[C@H]2CC[C@]2(C)[C@H](C(=O)CO)CC[C@@H]12` gave ERK AVP block 9%, Casp7 inh 2%, HEK293 cAMP cs 4%, Casp1 inh 0%, TSHR ag inconclusive and 15-hLO inh -5%.
`COC(=O)[C@@]1(Cc2ccccc2)[C@H]2c3cc(C(=O)N(C)C)n(C)c3C[C@H]2CN1C(=O)c1ccccc1` gave ERK AVP block 2%, Casp7 inh -6%, HEK293 cAMP cs 25µM*, Casp1 inh -2% and TSHR ag inconclusive.
Screening CN(C(=O)Cc1ccccc1)[C@H](CN1CCCC1)c1ccccc1 returned ERK AVP block 14%, Casp7 inh -2%, HEK293 cAMP cs 32µM*, Casp1 inh 0%, TSHR ag inconclusive and 15-hLO inh 0%[25.6 µM].
For COC(=O)[C@]1(C)CC[C@@]2(C)CC[C@@]3(C)C4=CCc5c(cc(O)c(O)c5C)[C@]4(C)CC[C@@]3(C)C2C1 (stereo not given in full) the results were ERK AVP block 8%, Casp7 inh 2%, Casp1 inh -2% and 15-hLO inh -27%.
`NC(=O)CI` gave ERK AVP block 14%, Casp7 inh 2%, HEK293 cAMP cs -2%, Casp1 inh 4%, TSHR ag 2% and 15-hLO inh 32µM*.
Screening O=C(O)[C@@H]1[C@H](C(=O)O)[C@]2(Cl)C(Cl)=C(Cl)[C@@]1(Cl)C2(Cl)Cl returned ERK AVP block inconclusive, Casp7 inh -3%[11.5 µM], HEK293 cAMP cs 3%[11.4 µM], Casp1 inh -2%[11.5 µM], TSHR ag -2%[11.4 µM] and 15-hLO inh 2.5µM*.
Screening N#CC(C#N)=Cc1cc(O)c(O)c(O)c1 returned ERK AVP block 12%, Casp7 inh 0%, HEK293 cAMP cs inconclusive, Casp1 inh 0%, TSHR ag inconclusive and 15-hLO inh 7.9µM*.
Cc1cc(Cc2cc(C)c(N)cc2N)c(N)cc1N was read as ERK AVP block -14%[11.5 µM], Casp7 inh inconclusive, HEK293 cAMP cs 0%[11.4 µM], Casp1 inh -13%[11.5 µM], TSHR ag 3%[11.4 µM] and 15-hLO inh inconclusive.
